TGFb inhibitor: blocks TGF-b signaling; 1.2% of 410,000 active; Potency, µM (titrated, usually from 46.1 µM), inactives show top-dose activity, negative = inhibition, hits mostly inhibitors; HepG2 CAGA-GFP TGF-b/SMAD3 reporter, GFP fluorescence, 18 h; TGF-beta stimulated, 500 pg/mL final; further: on the % scale 0 is the no-effect control and ±100 the full control effect; nearly all actives have a fitted effect of over 65% in size
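Inhibition was scored as loss of TGF-beta-induced (500 pg/mL final, 18 hours, 37 degrees C) GFP in HEPG2 cells carrying a CAGA-GFP reporter, in DMEM with 1% FBS. Well GFP was summed per cell; Activity was normalised to unstimulated and stimulated DMSO wells, then concentration-response fitting.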
HT1080NT lethal: kills 2HG-producing HT-1080-NT fibrosarcoma cells | HT-1080-NT fibrosarcoma viability, CellTiter-Glo ATP luminescence, 48 h | Potency, µM (titrated, usually from 46.1 µM), inactives show at the highest dose activity, negative = less viability, hits mostly cytotoxic | 1.6% of 360,000 active;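 further: NT is the 2HG producing partner of a matched IDH1 knockdown line; 0% = DMSO-treated cells and -100% = media-only wells without cells; nearly all actives have a fitted effect of over 55% in size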
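Toxicity toward the 2HG-producing NT line was scored as %Activity, normalised to DMSO and no-cell wells, from CellTiter-Glo luminescence after 48 hours' treatment.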
HT1080 IDH1KD tx: toxicity to HT-1080 IDH1 knockdown cells (counter line) | HT-1080 IDH1 knockdown viability, ATP luminescence, 48 h | Potency, µM (doses to about 46.1 µM), for inactives: at the highest dose activity, negative = toxicity, hits mostly cytotoxic | 2% of 360,000 active | AID 686971;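 further: 0% = DMSO wells and -100% = cell-free medium wells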
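Knockdown cells (IDH1KD HT-1080) received compounds 2 h after plating at 750 cells/well and were kept 48 h at 37 °C in 5% FBS RPMI. A CellTiter-Glo luminescence read gave % activity for curve fitting.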
ATXN viability: viability counter-screen for ATXN expression inhibitors; S2 cells (HEK-293 line with an ATXN2-luciferase reporter) viability, CellTiter-Fluor protease fluorescence, 24 h; Potency, µM (titrated, usually from 56.7 µM), usual class: cytotoxic; 0.49% of 400,000 active; AID 651635; further: nearly all actives have a fitted effect of over 40% in size
HepG2 viability: HepG2 cytotoxicity, counter-screen for TGF-b inhibitors; 0.76% of 410,000 active; Potency, µM (series often up to 46.1 µM), inactives show at the highest dose activity change, negative = cytotoxicity, most hits filed as cytotoxic; HepG2 CAGA-GFP viability, ATP luminescence, 18 h; AID 588856
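HepG2 CAGA-GFP cells (1000/well, DMEM with 1% FBS) received compound, then TGF-beta at 500 pg/mL final, and were incubated 18 hours at 37 degrees C. Viability was read by CellTiter-Glo luminescence. Media-only wells were set as complete cell-killing and DMSO as no toxicity.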
ATXN2 expr inh: ATXN2 expression inhibition. Potency, µM (series often up to 57 µM), inactives show at the top dose activity change, negative = inhibition, actives largely listed as inhibitors. HEK-293 ATXN2-luciferase reporter, luminescence, 24 h. 0.72% of 360,000 active. AID 1745845; further: on the % scale 0 is the no-effect control and ±100 the full control effect; nearly all actives have a fitted effect of over 55% in size
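ATXN2-luciferase reporter cells (luciferase flanked by upstream and downstream ATXN2 gene portions) were treated 24 h at 37 °C with compounds at up to 57 uM. SteadyGlo luminescence gave expression; GF-AFC fluorescence gave viability.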
* hit, by the source's call; i = inactive; ? = inconclusive; . = not tested or not shown. Sampled rows, rich in hits. Any-hit rate of the full collection: about 3.8%. The call rests on the fitted dose curve; in most records, active means well fitted curve in the direction sought with a large enough effect; inconclusive means small, poorly fitted or top-dose-only effect, or another doubt; inactive means no such curve, though single readings can be large; an effect the other way counts as inactive or inconclusive. Potency means the concentration at half of the fitted maximal effect.

SMILES	TGFb inhibitor	HT1080NT lethal	HT1080 IDH1KD tx	ATXN viability	HepG2 viability	ATXN2 expr inh
N=c1c2c(n(Cc3ccc(Cl)c(Cl)c3)c3c1CCC3)CCCC2	?	23.1µM*	18.4µM*	?	-2.6%	?
CN(C)CC/C=C1/c2cc(F)ccc2CSc2ccc(F)cc21	12.7%	-10.4%	-7.3%	i	-1.2%	-11.3%
CCc1ccc(-c2nc(CN3CCCC(C(=O)N4CCN(c5cc(Cl)ccc5C)CC4)C3)c(C)o2)cc1 (stereo not drawn)	?	.	.	15.8µM*	-43.0%	20µM*
CC(NCC(O)COc1ccc2ccccc2c1)c1ccccc1 (stereo not drawn)	?	18.4µM*	13µM*	?	11.2µM*	17.8µM*
COc1cccc(N2CCN(C(=O)c3ccc4c(Cl)c5c(nc4c3)CCCC5)CC2)c1	11.2µM*	.	.	?	-48.4%	10.5%
O=C(Cc1ccc([N+](=O)[O-])cc1)N/N=C/c1ccc([N+](=O)[O-])o1	15.8µM*	?	?	i	-114.5%	.
CC(=O)O[C@H]1C(=O)[C@]2(C)[C@H]([C@H](OC(=O)c3ccccc3)[C@]3(O)C[C@H](OC(=O)[C@H](O)[C@@H](NC(=O)c4ccccc4)c4ccccc4)C(C)=C1C3(C)C)[C@]1(OC(C)=O)CO[C@@H]1C[C@@H]2O	?	?	0.0146µM*	?	1.2%	-24.1%
CC(C)Cc1nn2c(=O)cc(COC(=O)c3ccc(NC(=O)C4CCCCC4)cc3)nc2s1	0.8%	.	.	.	4.2%	.
CCCCNC(=S)Nc1ccc([N+](=O)[O-])cc1	11.2µM*	?	?	i	-47.8%	-19.9%
Cc1ccc2nc(SCC(=O)N3CCOc4ccc(CN5C[C@@H](C)O[C@@H](C)C5)cc4C3)[nH]c2c1	.	.	.	i	.	.
Cc1ccc(C)c(S(=O)(=O)/N=C2\C=C(NS(=O)(=O)c3ccccc3)C(=O)c3ccccc32)c1	?	-8.9%	-16.4%	i	-16.4%	-8.3%
Cc1cccc(NC(=S)NCCC(c2ccccc2)c2ccccc2)c1	11.2µM*	-2.2%	-8.4%	i	-22.5%	-0.6%
CCOc1ccc2nc(C)cc(Nc3ccc4c(c3)OCCO4)c2c1	22.4µM*	?	?	?	-81.0%	?
COc1cc(=O)n2c(c1C(=O)NCc1ccco1)CCN(C(=O)c1ccccc1-c1ncc[nH]1)CC2	.	.	.	i	.	.
CN(Cc1ccc(Cl)cc1)C(=O)CCl	?	?	16.4µM*	.	-110.9%	?
CC(NC(=O)Cn1ncc(Cl)c(Cl)c1=O)C12CC3CC(CC(C3)C1)C2 (stereo not drawn)	-5.4%	18.4µM*	10.3µM*	17.8µM*	2.6%	?
CCC(=O)NC(C)c1cc(Cl)c2cccnc2c1O (stereo not drawn)	1.78µM*	.	.	?	-57.8%	8.91µM*
Cc1ccc(-c2csc(C(O)c3ccc(F)c(F)c3)n2)cc1C (stereo not drawn)	?	?	20.6µM*	i	-59.7%	-24.6%
C[C@@H]1CCN(C(=O)CC#N)C[C@H]1N(C)c1ncnc2[nH]ccc12	.	.	.	.	.	32.8%
COc1cccc2c1[C@@H]1CN(CCCCn3c(=O)[nH]c4c(sc5ncc(-c6ccccc6)nc54)c3=O)C[C@@H]1CO2	12.6µM*	?	?	?	-91.3%	?
O=C(O)CSc1ncnc2nc[nH]c12	0.0%	-0.4%	-11.3%	i	-3.3%	0.0%
O=C(c1cc([N+](=O)[O-])ccc1Cl)N1CCN(Cc2ccccc2)CC1	-4.8%	1.3%	-3.8%	i	14.1µM*	-17.3%
Cc1ccc(NC(=S)Nc2ccc(OC(F)F)c(Cl)c2)cc1Cl	17.8µM*	6.1%	27.4%	i	-44.9%	?
COc1ccc(-c2cn3cc(C)ccc3n2)cc1OC	-18.8%	-9.3%	-8.6%	?	-39.9%	-10.9%
COc1cc(N(C)C)c(OC)cc1C=O	-8.2%	.	.	.	22.4%	.
SMILES	TGFb inhibitor	HT1080NT lethal	HT1080 IDH1KD tx	ATXN viability	HepG2 viability	ATXN2 expr inh
Cc1ccc(NC(CNS(=O)(=O)c2ccc(Cl)cc2)c2ccccc2)cc1 (stereo not drawn)	?	?	?	i	-82.7%	?
Oc1ccc(Br)cc1/C=N/NC(=S)NCCc1ccccc1	?	?	?	i	-185.5%	?
CCCC[n+]1ccn(C2=C([O-])c3ccccc3C(=O)/C2=N\S(=O)(=O)c2ccccc2)c1	8.91µM*	11.2µM*	15.8µM*	?	11.2µM*	?
COc1ccc(CCn2c(=S)[nH]c(=O)c3nccnc32)cc1OC	.	2.9%	-5.2%	.	.	.
Cn1nc(-c2ccccc2F)c2cc(C(=O)N3CCN(c4ccccc4F)CC3)sc21	?	.	.	?	-15.7%	?
COc1ccc(CN2CCOc3ccc(CN4CCN(CCO)CC4)cc3C2)c2ccccc12	.	.	.	i	.	.
C=CCc1cccc(/C=N/NC(=O)CCCNc2ccc(C)cc2)c1O	?	?	?	i	-90.6%	?
Cc1cccc(C(=O)NNc2ncnc3c2cnn3-c2ccc(C)c(Cl)c2)c1	29.1%	.	.	i	9.4%	20.6%
Cc1c(C(=O)N(C)Cc2cccc3ncccc23)cnn1-c1nccc(-c2ccccc2F)n1	.	.	.	i	.	.
CCCn1c2ccccc2c2cnn(CC(=O)N3CCC(C)CC3)c(=O)c21	?	.	.	.	3.3%	.
O=C1C(Cl)=C(N2CCN(c3ccccc3[N+](=O)[O-])CC2)C(=O)c2ccccc21	11.2µM*	-14.9%	?	?	-109.4%	-9.4%
N#C/C(=C\c1ccccc1[N+](=O)[O-])C(=O)NC1CCCCC1	-7.2%	?	18.4µM*	i	-2.3%	-3.5%
Fc1cccc(Cl)c1Cn1c(-c2cccs2)nc2ccccc21	?	.	.	.	-10.0%	.

High-throughput results (PubChem)
